These results are taken from paper PMC7862700, “An all-to-all approach to the identification of sequence-specific readers for epigenetic DNA modifications on cytosine”.

Assay in all cases: DAPPL (digital affinity profiling via proximity ligation, sequencing); 10 mM Tris-HCl pH 7.5, 50 mM NaCl, 1 mM DTT, 4% glycerol, room temperature, 30 min; GST-TFs on glutathione beads, 16-mer random dsDNA library, 0.1% formaldehyde crosslink after washing; high values mean tight binding
Common to all, as to settings: protein: recombinant; tags: N-terminal GST; dsDNA, one strand shown

For one assay, the target named is T1, FLI1 (Homo sapiens, UniProt Q01543 1-452).
T1 sequence: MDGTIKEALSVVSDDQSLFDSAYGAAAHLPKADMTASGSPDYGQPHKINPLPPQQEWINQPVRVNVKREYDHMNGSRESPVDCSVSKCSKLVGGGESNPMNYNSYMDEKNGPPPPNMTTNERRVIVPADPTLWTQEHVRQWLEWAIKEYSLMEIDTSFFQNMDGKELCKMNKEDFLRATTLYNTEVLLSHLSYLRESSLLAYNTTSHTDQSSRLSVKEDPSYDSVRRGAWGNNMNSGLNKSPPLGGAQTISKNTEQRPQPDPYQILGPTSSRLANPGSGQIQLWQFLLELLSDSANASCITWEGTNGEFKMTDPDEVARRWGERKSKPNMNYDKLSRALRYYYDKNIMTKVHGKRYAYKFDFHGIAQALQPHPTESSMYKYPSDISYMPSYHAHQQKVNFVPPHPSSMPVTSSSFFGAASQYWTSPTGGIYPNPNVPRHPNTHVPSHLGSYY
In outline:
(§1)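 Sequencing on an Illumina NextSeq500 followed washing, crosslinking with 0.1% formaldehyde, proximity ligation (BsaI/T4 ligase, 1 h, 37 °C) and PCR amplification of pools that had been incubated for 30 min at room temperature with 200 nmole of a random double-stranded 16-mer DNA library in Tris/NaCl/DTT/glycerol buffer. Each pool held DNA-barcoded human transcription factors, expressed in yeast as GST fusions and captured on glutathione beads, plus a tag-only sample. Binding signal is a hexamer's read frequency for a factor divided by its frequency in the tag-only sample.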

The target of another assay is T2, ELK1 (Homo sapiens, UniProt P19419 1-428).
T2 sequence: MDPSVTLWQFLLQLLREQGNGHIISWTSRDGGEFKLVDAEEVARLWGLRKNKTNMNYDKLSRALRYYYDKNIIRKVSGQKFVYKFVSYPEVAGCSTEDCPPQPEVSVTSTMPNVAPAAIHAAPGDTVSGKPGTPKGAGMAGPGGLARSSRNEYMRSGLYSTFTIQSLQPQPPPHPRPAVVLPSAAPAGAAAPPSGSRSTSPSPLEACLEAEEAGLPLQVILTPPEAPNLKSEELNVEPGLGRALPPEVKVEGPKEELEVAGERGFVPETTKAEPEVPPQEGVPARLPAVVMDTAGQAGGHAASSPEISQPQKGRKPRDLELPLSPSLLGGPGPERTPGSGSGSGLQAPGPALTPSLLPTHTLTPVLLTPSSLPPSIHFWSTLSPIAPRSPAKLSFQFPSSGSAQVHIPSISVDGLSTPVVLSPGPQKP
In outline: as §1

A further assay has as its target T3, GABPA (Homo sapiens, UniProt Q06546 1-454).
T3 sequence: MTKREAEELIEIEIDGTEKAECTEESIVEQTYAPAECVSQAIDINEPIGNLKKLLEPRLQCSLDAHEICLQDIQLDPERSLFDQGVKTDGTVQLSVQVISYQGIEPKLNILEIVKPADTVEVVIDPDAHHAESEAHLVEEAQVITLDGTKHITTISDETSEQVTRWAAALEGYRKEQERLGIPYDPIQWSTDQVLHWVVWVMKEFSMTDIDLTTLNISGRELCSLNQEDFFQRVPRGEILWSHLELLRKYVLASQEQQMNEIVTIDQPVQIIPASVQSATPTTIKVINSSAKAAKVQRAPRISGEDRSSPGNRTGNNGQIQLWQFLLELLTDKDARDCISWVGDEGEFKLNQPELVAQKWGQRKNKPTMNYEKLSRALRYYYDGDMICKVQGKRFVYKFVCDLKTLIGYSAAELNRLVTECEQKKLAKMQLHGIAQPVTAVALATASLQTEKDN
In outline:
as §1

A further assay concerns the target T4, ERG (Homo sapiens, UniProt P11308 1-479).
T4 sequence: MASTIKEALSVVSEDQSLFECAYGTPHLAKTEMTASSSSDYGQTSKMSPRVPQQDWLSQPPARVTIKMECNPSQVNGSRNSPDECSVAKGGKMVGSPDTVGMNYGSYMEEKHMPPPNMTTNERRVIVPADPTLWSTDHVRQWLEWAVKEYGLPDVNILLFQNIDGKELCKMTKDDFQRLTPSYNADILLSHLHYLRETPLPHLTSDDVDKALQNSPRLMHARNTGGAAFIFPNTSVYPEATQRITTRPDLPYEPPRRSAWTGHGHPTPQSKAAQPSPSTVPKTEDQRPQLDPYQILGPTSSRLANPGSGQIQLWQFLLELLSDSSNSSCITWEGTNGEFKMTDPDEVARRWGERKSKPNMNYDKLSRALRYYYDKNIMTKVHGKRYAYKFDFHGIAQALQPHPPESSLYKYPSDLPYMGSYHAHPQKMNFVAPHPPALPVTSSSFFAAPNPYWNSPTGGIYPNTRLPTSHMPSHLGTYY
In outline:
as §1

A further assay concerns the target ELF1 (Homo sapiens, UniProt P32519 1-619). In outline:
as §1

In another assay the target is T5, EHF (Homo sapiens, UniProt Q9NZC4 1-300).
T5 sequence: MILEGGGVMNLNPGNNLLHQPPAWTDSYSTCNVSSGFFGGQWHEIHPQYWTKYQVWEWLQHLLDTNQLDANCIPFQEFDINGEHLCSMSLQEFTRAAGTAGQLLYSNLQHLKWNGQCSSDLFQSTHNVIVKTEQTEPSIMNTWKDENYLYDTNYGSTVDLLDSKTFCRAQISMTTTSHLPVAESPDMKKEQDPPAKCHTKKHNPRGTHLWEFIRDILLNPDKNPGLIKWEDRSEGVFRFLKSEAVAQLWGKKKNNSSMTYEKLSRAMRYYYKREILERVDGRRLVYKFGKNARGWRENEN
Put shortly:
as §1

The target of the next assay is SPI1 (Homo sapiens, UniProt P17947 1-270). In outline:
as §1

In the next assay the target is SPIB (Homo sapiens, UniProt Q01892 1-262). Put shortly:
as §1

A further assay has as its target T6, ELK3 (Homo sapiens, UniProt P41970 1-407).
T6 sequence: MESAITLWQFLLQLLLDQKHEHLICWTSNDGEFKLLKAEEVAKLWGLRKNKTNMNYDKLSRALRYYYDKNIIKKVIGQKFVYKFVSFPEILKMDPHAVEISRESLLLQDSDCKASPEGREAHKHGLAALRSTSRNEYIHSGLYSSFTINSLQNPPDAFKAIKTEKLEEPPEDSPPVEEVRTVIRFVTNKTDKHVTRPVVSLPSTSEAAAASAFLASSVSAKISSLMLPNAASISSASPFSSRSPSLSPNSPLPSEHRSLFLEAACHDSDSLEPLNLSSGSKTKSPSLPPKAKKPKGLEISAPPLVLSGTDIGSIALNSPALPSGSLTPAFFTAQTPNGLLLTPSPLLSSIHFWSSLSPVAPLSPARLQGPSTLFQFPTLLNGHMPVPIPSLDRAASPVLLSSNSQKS
Put shortly: as §1

In the next assay the target is T7, FEV (Homo sapiens, UniProt Q99581 1-238).
T7 sequence: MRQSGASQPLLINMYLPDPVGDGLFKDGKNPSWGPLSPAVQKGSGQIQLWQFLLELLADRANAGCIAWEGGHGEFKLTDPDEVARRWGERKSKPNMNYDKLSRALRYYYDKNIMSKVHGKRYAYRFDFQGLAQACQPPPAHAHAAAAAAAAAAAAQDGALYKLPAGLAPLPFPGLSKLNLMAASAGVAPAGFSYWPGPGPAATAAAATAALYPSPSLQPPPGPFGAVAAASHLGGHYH
Put shortly:
as §1

In a further assay the target is ETV5 (Homo sapiens, UniProt P41161 1-510). Put shortly:
as §1

The next assay concerns the target T8, SPIC (Homo sapiens, UniProt Q8N5J4 1-248).
T8 sequence: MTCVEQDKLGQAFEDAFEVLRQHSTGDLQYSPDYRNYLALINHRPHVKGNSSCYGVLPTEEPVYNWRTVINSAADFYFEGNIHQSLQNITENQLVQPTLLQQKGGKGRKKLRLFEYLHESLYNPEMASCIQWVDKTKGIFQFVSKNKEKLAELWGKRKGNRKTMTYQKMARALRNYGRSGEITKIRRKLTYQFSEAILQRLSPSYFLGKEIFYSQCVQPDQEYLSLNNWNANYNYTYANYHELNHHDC
Put shortly:
as §1

The target of a further assay is ELF4 (Homo sapiens, UniProt Q99607 1-663). In outline: as §1
Chain of ELF4 (Q99607 whole entry): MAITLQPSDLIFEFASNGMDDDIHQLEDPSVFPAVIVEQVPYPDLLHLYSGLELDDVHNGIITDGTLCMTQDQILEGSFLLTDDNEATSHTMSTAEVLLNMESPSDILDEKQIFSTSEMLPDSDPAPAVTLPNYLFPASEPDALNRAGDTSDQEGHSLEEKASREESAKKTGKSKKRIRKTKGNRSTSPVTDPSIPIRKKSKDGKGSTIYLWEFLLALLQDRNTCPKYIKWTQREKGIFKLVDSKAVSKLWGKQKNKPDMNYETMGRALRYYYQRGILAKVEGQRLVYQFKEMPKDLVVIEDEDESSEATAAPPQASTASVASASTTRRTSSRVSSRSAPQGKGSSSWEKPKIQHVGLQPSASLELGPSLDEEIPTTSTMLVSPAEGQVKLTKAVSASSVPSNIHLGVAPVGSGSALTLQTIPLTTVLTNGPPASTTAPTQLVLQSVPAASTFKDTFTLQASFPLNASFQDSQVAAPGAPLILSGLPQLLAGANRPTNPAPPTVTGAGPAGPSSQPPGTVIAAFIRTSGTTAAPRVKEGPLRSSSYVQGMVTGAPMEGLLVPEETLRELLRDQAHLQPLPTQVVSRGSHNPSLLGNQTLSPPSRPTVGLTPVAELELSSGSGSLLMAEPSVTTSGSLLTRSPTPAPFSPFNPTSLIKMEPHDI
The next assay concerns the target ETV1 (Homo sapiens, UniProt P50549 1-477). In outline: as §1
A further assay deals with T9, ERF (Homo sapiens, UniProt P50548 1-548).
T9 sequence: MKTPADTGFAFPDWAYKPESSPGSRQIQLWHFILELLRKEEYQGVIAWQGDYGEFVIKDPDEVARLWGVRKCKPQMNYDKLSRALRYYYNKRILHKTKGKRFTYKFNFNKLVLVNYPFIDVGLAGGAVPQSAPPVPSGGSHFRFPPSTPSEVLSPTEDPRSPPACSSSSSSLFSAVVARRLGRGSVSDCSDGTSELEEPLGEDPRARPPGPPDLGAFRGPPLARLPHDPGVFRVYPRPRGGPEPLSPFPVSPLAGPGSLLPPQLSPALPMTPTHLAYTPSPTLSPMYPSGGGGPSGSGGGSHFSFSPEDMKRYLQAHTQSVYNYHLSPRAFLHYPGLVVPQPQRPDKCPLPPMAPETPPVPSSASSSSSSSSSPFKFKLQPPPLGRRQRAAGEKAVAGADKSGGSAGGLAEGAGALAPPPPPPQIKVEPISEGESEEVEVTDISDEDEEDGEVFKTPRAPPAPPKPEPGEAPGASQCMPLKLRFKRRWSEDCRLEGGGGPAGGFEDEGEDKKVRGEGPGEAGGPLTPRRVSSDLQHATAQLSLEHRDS
Put shortly: as §1

In the next assay the target is T10, ETV3L (Homo sapiens, UniProt Q6ZN32 1-361).
T10 sequence: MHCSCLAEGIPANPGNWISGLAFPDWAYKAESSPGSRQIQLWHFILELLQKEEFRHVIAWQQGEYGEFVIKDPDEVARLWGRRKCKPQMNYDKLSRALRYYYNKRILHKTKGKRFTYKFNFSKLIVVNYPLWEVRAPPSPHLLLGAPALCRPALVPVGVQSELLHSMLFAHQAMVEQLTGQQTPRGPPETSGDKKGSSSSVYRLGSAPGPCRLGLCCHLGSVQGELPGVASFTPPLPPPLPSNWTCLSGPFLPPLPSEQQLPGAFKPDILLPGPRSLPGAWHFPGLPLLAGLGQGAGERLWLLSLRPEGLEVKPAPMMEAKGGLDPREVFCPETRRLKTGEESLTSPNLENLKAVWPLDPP
Put shortly:
as §1

The target of another assay is T11, ETS2 (Homo sapiens, UniProt P15036 1-469).
T11 sequence: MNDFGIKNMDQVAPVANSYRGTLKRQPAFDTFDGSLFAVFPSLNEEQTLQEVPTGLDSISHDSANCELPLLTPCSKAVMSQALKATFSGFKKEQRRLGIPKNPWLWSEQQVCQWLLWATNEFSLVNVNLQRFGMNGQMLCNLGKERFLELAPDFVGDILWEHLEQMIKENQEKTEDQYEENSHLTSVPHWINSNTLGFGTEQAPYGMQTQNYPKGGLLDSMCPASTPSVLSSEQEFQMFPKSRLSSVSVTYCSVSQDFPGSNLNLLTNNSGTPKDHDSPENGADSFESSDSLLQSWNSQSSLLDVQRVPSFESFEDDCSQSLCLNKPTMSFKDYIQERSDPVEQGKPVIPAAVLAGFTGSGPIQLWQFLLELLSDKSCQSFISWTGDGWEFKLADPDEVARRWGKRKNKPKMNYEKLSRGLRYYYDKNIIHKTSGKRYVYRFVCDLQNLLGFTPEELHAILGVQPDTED
In outline: as §1

The next assay concerns the target T12, ELF5 (Homo sapiens, UniProt Q9UKW6-2 1-255).
T12 sequence: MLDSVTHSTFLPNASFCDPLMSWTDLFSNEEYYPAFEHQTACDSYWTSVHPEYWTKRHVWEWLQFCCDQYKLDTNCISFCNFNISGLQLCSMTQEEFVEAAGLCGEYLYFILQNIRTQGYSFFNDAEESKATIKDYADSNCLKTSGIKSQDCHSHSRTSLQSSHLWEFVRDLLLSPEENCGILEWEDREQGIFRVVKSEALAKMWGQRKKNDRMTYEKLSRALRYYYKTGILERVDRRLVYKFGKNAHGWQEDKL
Put shortly:
as §1

A further assay deals with T13, ETV3 (Homo sapiens, UniProt P41162-2 1-143).
T13 sequence: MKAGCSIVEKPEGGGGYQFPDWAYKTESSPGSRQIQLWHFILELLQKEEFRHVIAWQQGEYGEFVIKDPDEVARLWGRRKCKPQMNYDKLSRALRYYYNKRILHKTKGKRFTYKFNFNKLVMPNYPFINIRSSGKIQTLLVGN
Put shortly: as §1

The target in a further assay is ETV6 (Homo sapiens, UniProt P41212 1-452). Put shortly:
as §1

Chain of ETV1 (P50549 whole entry): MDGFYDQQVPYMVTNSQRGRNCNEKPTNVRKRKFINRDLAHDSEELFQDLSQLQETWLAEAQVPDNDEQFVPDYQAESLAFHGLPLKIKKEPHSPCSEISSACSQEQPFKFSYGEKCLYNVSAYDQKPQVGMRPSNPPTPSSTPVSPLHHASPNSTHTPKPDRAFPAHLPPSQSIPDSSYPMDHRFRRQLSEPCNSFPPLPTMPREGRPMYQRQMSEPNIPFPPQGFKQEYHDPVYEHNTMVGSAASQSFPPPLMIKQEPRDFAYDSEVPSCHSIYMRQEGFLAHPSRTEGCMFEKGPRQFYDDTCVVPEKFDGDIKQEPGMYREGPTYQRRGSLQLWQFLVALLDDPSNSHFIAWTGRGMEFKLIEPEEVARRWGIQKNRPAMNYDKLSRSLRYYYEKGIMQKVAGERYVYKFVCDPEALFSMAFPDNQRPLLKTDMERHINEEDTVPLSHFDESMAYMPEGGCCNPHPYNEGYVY
Chain of SPIB (Q01892 whole entry): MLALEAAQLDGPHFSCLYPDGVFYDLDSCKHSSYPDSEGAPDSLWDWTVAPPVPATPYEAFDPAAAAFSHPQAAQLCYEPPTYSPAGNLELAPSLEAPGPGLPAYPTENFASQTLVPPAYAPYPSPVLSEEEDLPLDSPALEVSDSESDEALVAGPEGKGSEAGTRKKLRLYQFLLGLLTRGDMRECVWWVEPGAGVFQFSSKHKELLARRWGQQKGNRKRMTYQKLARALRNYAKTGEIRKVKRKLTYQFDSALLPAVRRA
Chain of ETV5 (P41161 whole entry): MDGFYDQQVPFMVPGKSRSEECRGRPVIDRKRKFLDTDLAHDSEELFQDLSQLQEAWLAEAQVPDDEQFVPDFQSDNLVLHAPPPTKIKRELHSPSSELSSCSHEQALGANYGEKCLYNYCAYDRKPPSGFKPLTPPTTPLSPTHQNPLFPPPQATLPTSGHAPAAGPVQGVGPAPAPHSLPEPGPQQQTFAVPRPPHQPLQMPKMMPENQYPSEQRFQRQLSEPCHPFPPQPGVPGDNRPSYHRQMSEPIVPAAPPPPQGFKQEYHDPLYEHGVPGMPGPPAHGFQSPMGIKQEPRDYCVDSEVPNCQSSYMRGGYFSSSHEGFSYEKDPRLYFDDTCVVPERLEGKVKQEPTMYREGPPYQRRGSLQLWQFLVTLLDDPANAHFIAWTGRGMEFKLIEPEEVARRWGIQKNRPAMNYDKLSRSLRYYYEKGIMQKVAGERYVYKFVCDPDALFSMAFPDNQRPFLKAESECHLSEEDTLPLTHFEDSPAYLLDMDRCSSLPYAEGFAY
Chain of ETV6 (P41212 whole entry): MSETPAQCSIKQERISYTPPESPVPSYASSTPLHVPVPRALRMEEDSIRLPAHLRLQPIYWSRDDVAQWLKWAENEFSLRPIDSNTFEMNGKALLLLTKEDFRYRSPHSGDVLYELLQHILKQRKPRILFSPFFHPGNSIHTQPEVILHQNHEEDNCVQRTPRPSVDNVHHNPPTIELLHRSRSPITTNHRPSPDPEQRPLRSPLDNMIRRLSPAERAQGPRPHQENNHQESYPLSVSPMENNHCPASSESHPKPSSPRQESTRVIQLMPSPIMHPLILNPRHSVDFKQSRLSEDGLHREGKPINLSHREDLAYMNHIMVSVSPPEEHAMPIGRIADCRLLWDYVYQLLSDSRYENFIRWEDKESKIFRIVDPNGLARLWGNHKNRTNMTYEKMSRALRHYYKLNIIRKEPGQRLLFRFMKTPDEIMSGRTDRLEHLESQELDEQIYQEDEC
Chain of ELF1 (P32519 whole entry): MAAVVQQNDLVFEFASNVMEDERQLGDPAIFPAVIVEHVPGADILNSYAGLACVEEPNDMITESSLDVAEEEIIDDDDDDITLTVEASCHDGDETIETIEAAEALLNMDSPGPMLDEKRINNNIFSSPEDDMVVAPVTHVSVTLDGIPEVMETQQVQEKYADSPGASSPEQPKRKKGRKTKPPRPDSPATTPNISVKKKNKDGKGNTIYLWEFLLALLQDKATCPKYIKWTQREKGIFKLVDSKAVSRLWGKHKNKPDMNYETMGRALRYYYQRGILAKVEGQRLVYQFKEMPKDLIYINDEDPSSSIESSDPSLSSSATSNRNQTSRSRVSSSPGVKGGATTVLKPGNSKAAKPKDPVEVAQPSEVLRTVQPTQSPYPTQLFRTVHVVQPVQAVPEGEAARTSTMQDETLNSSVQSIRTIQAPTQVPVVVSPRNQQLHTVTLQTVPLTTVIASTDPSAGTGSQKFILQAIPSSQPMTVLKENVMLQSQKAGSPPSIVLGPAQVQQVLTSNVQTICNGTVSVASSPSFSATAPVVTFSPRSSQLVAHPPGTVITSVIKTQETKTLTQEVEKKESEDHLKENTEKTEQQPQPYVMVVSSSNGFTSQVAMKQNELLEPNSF

With ACCACC, the binding signal with FLI1 was 1.1 fold enrichment (6-mer frequency, TF over GST control); with ELK1 it was 1.08 fold enrichment (6-mer frequency, TF over GST control); with GABPA, 1.14 fold enrichment (6-mer frequency, TF over GST control); in the assay with ERG, 1.11 fold enrichment (6-mer frequency, TF over GST control); with ELF1 it was 1.18 fold enrichment (6-mer frequency, TF over GST control); in the assay with EHF it was 1.15 fold enrichment (6-mer frequency, TF over GST control). Besides, the binding signal in the assay with SPI1 was 1.1 fold enrichment (6-mer frequency, TF over GST control); with SPIB, 1.18 fold enrichment (6-mer frequency, TF over GST control); with ELK3, 1.21 fold enrichment (6-mer frequency, TF over GST control); in the assay with FEV it was 1.18 fold enrichment (6-mer frequency, TF over GST control); in the assay with ETV5, 1.1 fold enrichment (6-mer frequency, TF over GST control); with SPIC it was 1.08 fold enrichment (6-mer frequency, TF over GST control). Also, the binding signal with ELF4 was 1.14 fold enrichment (6-mer frequency, TF over GST control); with ETV1, 1.02 fold enrichment (6-mer frequency, TF over GST control); in the assay with ERF, 1.17 fold enrichment (6-mer frequency, TF over GST control); with ETV3L it was 1.08 fold enrichment (6-mer frequency, TF over GST control); in the assay with ETS2, 1.15 fold enrichment (6-mer frequency, TF over GST control); with ELF5 it was 1.07 fold enrichment (6-mer frequency, TF over GST control). Moreover, the binding signal with ETV3 was 1.08 fold enrichment (6-mer frequency, TF over GST control); with ETV6, 1.09 fold enrichment (6-mer frequency, TF over GST control).
